Assay results as given in PubChem BioAssay (EPA / NIEHS).
Results filed as inconclusive are left out. Calls of active or inactive are those of the source. Rule for the calls, unless noted: active = hit-call score of the fitted dose curve at least 0.9, where 1 is the maximum; inactive = score below 0.9.

Columns and labels:
[1] = read-out: Transforming Growth Factor (TGFA), TGFA (gene 7039); test: LTEA_HepaRG_TGFA: Life Technologies and Expression Analysis (LTEA) Assay for Transforming Growth Factor (TGFA) using HepaRG (AID 2283532); settings: mRNA level, 48 h; actives raise or lower the signal
Outline: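 TGFA transcript quantified by qRT-PCR (Fluidigm arrays) against three housekeeping genes, after 48 hours chemical treatment of HepaRG cells. Top concentration 100 uM with half-log dilutions, 8 points, duplicates, 0.5% DMSO.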

[2] = read-out: Transforming Growth Factor (TGFB1), TGFB1 (gene 7040); test: LTEA_HepaRG_TGFB1: Life Technologies and Expression Analysis (LTEA) Assay for Transforming Growth Factor (TGFB1) Transporter using HepaRG (AID 2283533); settings: mRNA level, 48 h; actives raise or lower the signal
Outline: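 HepaRG, 48 h post-plating, switched to serum-free induction medium; chemicals 100 uM top, half-log, 8 pts, 0.5% DMSO, dup; 48 h exposure; RNA → Fluidigm TaqMan qRT-PCR; norm ACTB/GAPDH/POLR2A; bidirectional fit vs DMSO.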

[3] = read-out: TIMP1, TIMP1 (gene 7076); test: LTEA_HepaRG_TIMP1: Life Technologies and Expression Analysis (LTEA) Assay for TIMP1 using HepaRG (AID 2283534); settings: mRNA level, 48 h; actives raise or lower the signal
Outline: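 Readout is TIMP1 mRNA level measured by qRT-PCR and normalized to three housekeeping genes. Human HepaRG cells were treated for 48 h in duplicate at eight concentrations up to 100 uM (0.5% DMSO); gain or loss fitted against DMSO.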

[4] = read-out: Tumor necrosis factor receptor 1 (TNFRSF1A), TNFRSF1A (gene 7132); test: LTEA_HepaRG_TNFRSF1A: Life Technologies and Expression Analysis (LTEA) Assay for Tumor necrosis factor receptor 1 (TNFRSF1A) using HepaRG (AID 2283535); settings: mRNA level, 48 h; actives raise or lower the signal
Outline: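 Read-out is TNFRSF1A transcript level by TaqMan qRT-PCR, normalized to three housekeeping genes, scored as gain or loss of signal versus 0.5% DMSO. Human HepaRG cells received test chemicals for 48 h at up to 100 uM (half-log series).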

[5] = read-out: Thyroid Hormone Responsive (THRSP), THRSP (gene 7069); test: LTEA_HepaRG_THRSP: Life Technologies and Expression Analysis (LTEA) Assay for Thyroid Hormone Responsive (THRSP) using HepaRG (AID 2283536); settings: mRNA level, 48 h; actives raise or lower the signal
Outline: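 THRSP transcript quantified by Fluidigm qRT-PCR against three housekeeping genes after 48 h chemical exposure of HepaRG cells in serum-free induction medium; eight-point half-log series, top 100 uM, 0.5% DMSO vehicle, duplicate wells.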

[6] = read-out: Cellular tumor antigen p53 (Homo sapiens) (UniProt P04637); test: LTEA_HepaRG_TP53: Life Technologies and Expression Analysis (LTEA) Assay for Tumor Protein P53 (TP53) using HepaRG (AID 2283537); settings: mRNA level, 48 h; actives raise or lower the signal
Outline: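 Differentiated HepaRG cells in serum-free induction medium exposed 48 h in duplicate to 8 half-log concentrations, top 100 uM, 0.5% DMSO. TP53 mRNA by TaqMan qRT-PCR (Fluidigm), normalized to ACTB, GAPDH, POLR2A; fitted bidirectionally versus DMSO.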

[7] = read-out: UDP glucuronosyltransferase (UGT1A1), UGT1A1 (gene 54658); test: LTEA_HepaRG_UGT1A1: Life Technologies and Expression Analysis (LTEA) Assay for UDP glucuronosyltransferase (UGT1A1) using HepaRG (AID 2283538); settings: mRNA level, 48 h; actives raise or lower the signal
Outline: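 UGT1A1 transcript level, measured by qRT-PCR with three housekeeping genes for normalization, after 48 h treatment of human HepaRG cells (0.5% DMSO, duplicates, up to 100 uM, half-log steps, 8 points). Curves fit both directions against DMSO baseline.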

[8] = read-out: UDP glucuronosyltransferase (UGT1A6), UGT1A6 (gene 54578); test: LTEA_HepaRG_UGT1A6: Life Technologies and Expression Analysis (LTEA) Assay for UDP glucuronosyltransferase (UGT1A6) using HepaRG (AID 2283539); settings: mRNA level, 48 h; actives raise or lower the signal
Outline: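 HepaRG, 48 h post-plating switch to serum-free induction medium; chemical 48 h, 100 uM top, half-log x8, duplicate, 0.5% DMSO. Phenobarbital 1mM induction control. UGT1A6 mRNA by TaqMan qRT-PCR; gain/loss fit vs DMSO.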

[9] = read-out: X-box binding protein 1 (XBP1), XBP1 (gene 7494); test: LTEA_HepaRG_XBP1: Life Technologies and Expression Analysis (LTEA) Assay for X-box binding protein 1 (XBP1) using HepaRG (AID 2283540); settings: mRNA level, 48 h; actives raise or lower the signal
Outline: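 Transcript levels of XBP1, measured by qRT-PCR and normalised to three housekeeping genes, were fitted bidirectionally relative to 0.5% DMSO controls. Human HepaRG cells received eight-point half-log dilutions from 100 uM for 48 h.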

[10] = LTEA_HepaRG_LDH_cytotoxicity: Cytotoxicity Assessment in the Life Technologies and Expression Analysis (LTEA) Assay (AID 2283563; active = hit-call score of the fitted dose curve at least 0.9, where 1 is the maximum;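 for AC50: LDH activity released into spent culture medium as a marker of cell death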)
Outline: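 Cells were thawed and plated for 48 h. Medium was then replaced with serum-free induction medium. Chemicals (8 half-log points, maximum 100 uM, 0.5% DMSO) were added in duplicate for 48 h, after which spent medium was assayed for LDH.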

[11] = TOX21_p53_BLA_p2_viability: Viability Assessment in the Tox21 HCT-116 p53 Agonism Beta-lactamase Assay, Phase 2 (AID 2283591; active = hit-call score of the fitted dose curve at least 0.9, where 1 is the maximum;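 note: compound exposure lasted 16 h at 37 °C; actives lower the ATP signal meaning cytotoxicity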)
Outline: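 Cytotoxicity readout: CellTiter-Glo ATP luminescence, 30 min at room temperature, after the beta-lactamase read. Cells were HCT116 exposed 16 h at 37C to compounds pin-transferred at 217-fold dilution from DMSO stocks.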

[12] = biological target: Cellular tumor antigen p53 (Homo sapiens) (UniProt P04637); test: TOX21_p53_BLA_p2_ratio: Tox21 HCT-116 p53 Agonism Beta-lactamase Assay, Ratio, Phase 2 (AID 2283592; active = hit-call score of the fitted dose curve at least 0.9, where 1 is the maximum)
Cellular tumor antigen p53 (Homo sapiens), sequence (P04637 whole entry, looked up): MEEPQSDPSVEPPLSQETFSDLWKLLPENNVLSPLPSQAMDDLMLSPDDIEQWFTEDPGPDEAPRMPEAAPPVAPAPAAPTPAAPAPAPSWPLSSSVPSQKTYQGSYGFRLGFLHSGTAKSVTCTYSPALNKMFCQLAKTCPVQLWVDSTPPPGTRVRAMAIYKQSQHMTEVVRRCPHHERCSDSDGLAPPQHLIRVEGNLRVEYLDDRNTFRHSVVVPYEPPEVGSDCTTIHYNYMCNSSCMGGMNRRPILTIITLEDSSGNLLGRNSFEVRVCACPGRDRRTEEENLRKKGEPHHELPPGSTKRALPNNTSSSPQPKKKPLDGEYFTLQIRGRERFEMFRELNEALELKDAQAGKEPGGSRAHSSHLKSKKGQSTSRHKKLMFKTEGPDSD
Outline: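 Plated HCT116 p53-bla cells (4000/well) received compound after 5 h, then 16 h at 37C/5% CO2. CCF4-AM added, 2 h RT. Ratio of 460 to 530 nm emission taken as the p53 reporter signal.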

[13] = biological target: Cellular tumor antigen p53 (Homo sapiens) (UniProt P04637); test: TOX21_p53_BLA_p3_ratio: Tox21 HCT-116 p53 Agonism Beta-lactamase Assay, Ratio, Phase 3 (AID 2283596; active = hit-call score of the fitted dose curve at least 0.9, where 1 is the maximum)
Outline: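 Cells were seeded at 4000/well, rested 5 h at 37C, then dosed with DMSO compound solutions (217-fold dilution) for 16 h. CCF4-AM substrate was loaded for 2 h at room temperature, and the 460/530 nm emission ratio was fitted for gain of signal versus DMSO.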

[14] = TOX21_p53_BLA_p4_viability: Viability Assessment in the Tox21 HCT-116 p53 Agonism Beta-lactamase Assay, Phase 4 (AID 2283597; active = hit-call score of the fitted dose curve at least 0.9, where 1 is the maximum;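 note: hits lower the luminescence signal meaning cytotoxicity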)
Outline: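 Readout: ATP luminescence (CellTiter-Glo), measured 30 min after reagent addition at RT. The reagent followed a 2 h CCF4-AM incubation, and the cells had been exposed to compound for 16 h at 37C.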

[15] = biological target: Cellular tumor antigen p53 (Homo sapiens) (UniProt P04637); test: TOX21_p53_BLA_p5_ratio: Tox21 HCT-116 p53 Agonism Beta-lactamase Assay, Ratio, Phase 5 (AID 2283599; active = hit-call score of the fitted dose curve at least 0.9, where 1 is the maximum)
Outline: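 Beta-lactamase reporter ratio (blue 460 nm over green 530 nm, 405 nm excitation) after 2 h CCF4-AM loading, in HCT-116 cells exposed 16 h at 37 C to compounds pinned at 217-fold dilution. Increases relative to DMSO baseline scored.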

[16] = TOX21_p53_BLA_p5_viability: Viability Assessment in the Tox21 HCT-116 p53 Agonism Beta-lactamase Assay, Phase 5 (AID 2283600; active = hit-call score of the fitted dose curve at least 0.9, where 1 is the maximum)
Outline: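 Workflow: seed 4000 cells per well, wait 5 h, add compounds (DMSO, 217-fold dilution), incubate 16 h, load CCF4-AM 2 h, add CellTiter-Glo, read luminescence after 30 min.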

[17] = Tanguay_ZF_120hpf_MORT_legacy: (Legacy) Oregon State University Tanguay Lab 120 Hour Post-fertilization zebrafish Assay for Mortality (AID 2283633; active = hit-call score of the fitted dose curve at least 0.9, where 1 is the maximum)
Outline: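 5D WT zebrafish, chorion removed 4 hpf; 1 embryo/well from 6 hpf; static exposure to 120 hpf, 28C, dark, sealed. Final DMSO 0.64%. Readout: binary mortality, brightfield, 24 + 120 hpf; DMSO as negative control.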

[18] = biological target: Cellular tumor antigen p53 (Homo sapiens) (UniProt P04637); test: TOX21_p53_BLA_p4_ratio: Tox21 HCT-116 p53 Agonism Beta-lactamase Assay, Ratio, Phase 4 (AID 2283601; active = hit-call score of the fitted dose curve at least 0.9, where 1 is the maximum)
Outline: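 Signal is the blue/green (460nm/530nm) ratio of cleaved versus uncleaved CCF4-AM substrate, read after 2 h substrate loading. Cells were HCT116 carrying the p53-responsive beta-lactamase reporter, dosed 16 h at 37C, 5% CO2; CellTiter-Glo measured in parallel.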

[19] = TOX21_p53_BLA_p3_viability: Viability Assessment in the Tox21 HCT-116 p53 Agonism Beta-lactamase Assay, Phase 3 (AID 2283593; active = hit-call score of the fitted dose curve at least 0.9, where 1 is the maximum;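 note: cells exposed to compound for 16 h before reading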)
Outline: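 Cellular ATP was quantified by CellTiter-Glo luminescence, read after 30 min at room temperature. Beforehand, HCT116 cells (4000/well) received compound 5 h post-seeding, 217-fold diluted from DMSO, then incubated 16 h at 37C.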

Measured: AC50

O=c1ccc2ccccc2o1
active: [7] 65.4 µM
not listed: [18] | [19]
inactive: all other assays above

CC[C@@H]1C[C@H](N(Cc2cc(C(F)(F)F)cc(C(F)(F)F)c2)C(C)=O)c2cc(C(F)(F)F)ccc2N1C(=O)OC(C)C
active: [7] 0.546 µM
not listed: [11] | [19]
inactive: all other assays above

O=C(O)c1ccccc1-n1cc(C(=O)O)c(=O)c2cc(Nc3c(F)cc(F)cc3Cl)c(Cl)cc21
active: [4] 0.0319 µM | [8] 0.0904 µM
not listed: [11] | [13] | [14] | [15] | [16] | [18] | [19]
inactive: all other assays above

Cc1cc2c(cc1C(F)(F)F)N(C(=O)Nc1ccc(Oc3cccnc3C)nc1)CC2
active: [3] 83 µM | [4] 73.6 µM | [6] 75 µM | [7] 81.4 µM | [8] 76.1 µM | [10] 70.5 µM
not listed: [15]
inactive: all other assays above
